Results filed as inconclusive are left out. The source made the active and inactive calls. Unless noted, calls follow the shape of the dose curve; as a rule, active = well fitted curve in the direction sought with a large enough effect in the repeat runs; inconclusive = weak or mixed curves; inactive = no such curve, though single readings can be large; an effect the other way counts as inactive or inconclusive.
Legend:
[1] = target: Progesterone receptor (Homo sapiens) (UniProt P06401); assay: qHTS assay to identify small molecule antagonists of the progesterone receptor (PR) signaling pathway (AID 1346795; active = well fitted inhibition curve with a large enough effect in the signal ratio in the repeat runs, not every such curve was filed as active; the % refers to the signal ratio); details: PR-UAS-bla HEK293T, beta-lactamase FRET ratio, 16 h; series mostly up to 92.4 µM
Procedure, shortened: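 After 6 hr plating at 37C in 2% stripped-serum medium, PR-UAS-bla HEK293T cells got compounds, then 1 nM R5020. Sixteen hours later, LiveBLAzer substrate was applied for 2 hr at room temperature and fluorescence was recorded.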

[2] = qHTS assay to identify small molecule antagonists of the progesterone receptor (PR) signaling pathway - cell viability counter screen (AID 1346798); details: PR-UAS-bla HEK293T viability, CellTiter-Glo luminescence, 16 h; series mostly up to 92.4 µM; also: nearly all actives have a fitted effect of over 50% in size
Procedure, shortened: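 Viability was determined by ATP-based luminescence (CellTiter-Glo) in PR-UAS-bla HEK293T cells cultured in 2% charcoal-stripped serum and incubated 16 hr with compounds under R5020 stimulation.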

[3] = qHTS assay to identify small molecule antagonists of the TGF-beta/Smad signaling pathway - cell viability counter screen (AID 1346824); details: SBE-bla HEK293T viability, CellTiter-Glo luminescence; series mostly up to 76.8 µM; also: nearly all actives have a fitted effect of over 50% in size
Procedure, shortened: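 Cytotoxicity counter-screen run in the same wells as the beta-lactamase Smad reporter read: CellTiter-Glo luminescence after 30 min at room temperature. HEK 293T SBE-bla cells had 5 hr compound exposure at 37 C with TGF-beta1 (0.25 ng/mL stock).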

[4] = qHTS assay to identify small molecule agonists of the TGF-beta/Smad signaling pathway - cell viability counter screen (AID 1346829); details: SBE-bla HEK293T viability, CellTiter-Glo luminescence, 5 h; series mostly up to 76.8 µM; also: top concentration of the series differs between compounds; nearly all actives have a fitted effect of over 45% in size
Procedure, shortened: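 Compound-treated SBE-bla HEK 293T cells (5 hr, 37 C) were assessed for viability with CellTiter-Glo in parallel with the reporter read.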

[5] = qHTS assay to identify small molecule agonists of the TGF-beta/Smad signaling pathway (AID 1346859; active = well fitted activation curve with a large enough effect in the signal ratio in the repeat runs, not every such curve was filed as active; the % refers to the signal ratio); details: SBE-bla HEK293T, TGF-beta/Smad beta-lactamase reporter, 5 h; series mostly up to 76.8 µM
Procedure, shortened: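 Dual-wavelength fluorescence (460/530 nm emission) quantified beta-lactamase expression under the Smad binding element in HEK 293T cells following 5 hr compound treatment at 37 C.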

[6] = target: Thyrotropin-releasing hormone receptor (Homo sapiens) (UniProt P34981); assay: qHTS assay to identify small molecule antagonists of the thyrotropin-releasing hormone receptor (TRHR) signaling pathway (AID 1346877; active = well fitted inhibition curve with a large enough effect in the repeat runs, not every such curve was filed as active); details: TRHR-HEK293, TRH-induced calcium fluorescence, antagonist mode; series mostly up to 51.3 µM
Procedure, shortened: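 Screening used HEK293 cells engineered with TRHR, with a brief 5 min room-temperature compound exposure preceding addition of TRH to 1 nM. The read-out was kinetic calcium-dye fluorescence, concentration-response from 15 doses in triplicate.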

[7] = target: Thyrotropin-releasing hormone receptor (Homo sapiens) (UniProt P34981); assay: qHTS assay to identify small molecule agonists of the thyrotropin-releasing hormone receptor (TRHR) signaling pathway (AID 1346891; calls by dose curve;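 also: HEK293 cells expressing TRHR with calcium dye readout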); details: TRHR-HEK293 calcium fluorescence, agonist mode; series mostly up to 57.6 µM
Procedure, shortened: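 Kinetic fluorescence (3 min, 1 s intervals) reported intracellular calcium after compound transfer onto TRHR-Hek293 cells pre-loaded with dye for 2 h at 37 °C.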

[8] = Human pregnane X receptor (PXR) small molecule agonists, qHTS cell viability counter screen (AID 1346977); details: PXR-Luc HepG2 viability, CellTiter-Fluor, 24 h; series mostly up to 92.4 µM; also: nearly all actives have a fitted effect of over 50% in size
Procedure, shortened: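 HepG2 cells stably carrying the PXR-Luc reporter are cultured with 5% charcoal-stripped FBS and treated with compounds for 24hr. CellTiter-Fluor is added at 23hr and fluorescence is read after 1hr.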

[9] = Caspase-3/7 induction in HepG2 cells by small molecules, qHTS assay (AID 1346978); details: HepG2 caspase-3/7 activation, Caspase-Glo luminescence, 17 h; series mostly up to 92.4 µM; also: nearly all actives have a fitted effect of over 15% in size
Procedure, shortened: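 Caspase-3/7 induction was measured by Caspase-Glo 3/7 luminescence (30 min, room temperature) after a 17 hr compound exposure of wild-type HepG2 cells seeded at 2,000 per well and pre-incubated 5 hr.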

[10] = qHTS assay to identify small molecule agonists of the progesterone receptor (PR) signaling pathway - cell viability counter screen (AID 1346799; calls by dose curve; also: nearly all actives have a fitted effect of over 45% in size); details: PR-UAS-bla HEK293T viability, CellTiter-Glo luminescence, 16 h; series mostly up to 92.4 µM
Procedure, shortened: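 Viability was scored by ATP luminescence (CellTiter-Glo, 30 min, room temperature) in the same wells used for the reporter readout, after 16 hr compound exposure of PR-UAS-bla HEK293T cells.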
% is scaled to controls: 0 for no effect and ±100 for the full control effect.

Progesterone receptor (Homo sapiens), sequence (P06401 whole entry, looked up): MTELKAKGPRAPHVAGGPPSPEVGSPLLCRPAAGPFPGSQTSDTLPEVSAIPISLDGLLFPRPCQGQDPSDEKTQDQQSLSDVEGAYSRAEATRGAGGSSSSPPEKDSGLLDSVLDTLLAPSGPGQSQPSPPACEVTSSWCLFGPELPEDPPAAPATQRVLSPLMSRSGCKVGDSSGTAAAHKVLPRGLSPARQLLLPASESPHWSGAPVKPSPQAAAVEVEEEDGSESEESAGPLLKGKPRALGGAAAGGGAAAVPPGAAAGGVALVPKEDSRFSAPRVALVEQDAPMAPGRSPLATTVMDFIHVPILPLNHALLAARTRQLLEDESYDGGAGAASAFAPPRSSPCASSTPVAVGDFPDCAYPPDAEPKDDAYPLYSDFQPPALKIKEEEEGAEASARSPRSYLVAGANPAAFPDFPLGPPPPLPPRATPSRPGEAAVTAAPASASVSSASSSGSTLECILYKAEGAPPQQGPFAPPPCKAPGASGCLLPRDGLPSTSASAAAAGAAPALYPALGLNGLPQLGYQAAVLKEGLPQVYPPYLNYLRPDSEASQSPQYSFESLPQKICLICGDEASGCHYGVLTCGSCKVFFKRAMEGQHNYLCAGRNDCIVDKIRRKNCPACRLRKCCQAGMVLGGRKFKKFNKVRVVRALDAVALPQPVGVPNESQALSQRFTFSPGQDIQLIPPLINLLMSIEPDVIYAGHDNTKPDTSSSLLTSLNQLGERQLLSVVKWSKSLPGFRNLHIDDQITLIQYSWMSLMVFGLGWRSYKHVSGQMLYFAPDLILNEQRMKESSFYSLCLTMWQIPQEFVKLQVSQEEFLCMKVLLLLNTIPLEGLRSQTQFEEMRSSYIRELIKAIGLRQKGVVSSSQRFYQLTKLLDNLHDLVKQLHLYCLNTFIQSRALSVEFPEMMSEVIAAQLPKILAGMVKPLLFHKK
Thyrotropin-releasing hormone receptor (Homo sapiens), sequence (P34981 whole entry, looked up): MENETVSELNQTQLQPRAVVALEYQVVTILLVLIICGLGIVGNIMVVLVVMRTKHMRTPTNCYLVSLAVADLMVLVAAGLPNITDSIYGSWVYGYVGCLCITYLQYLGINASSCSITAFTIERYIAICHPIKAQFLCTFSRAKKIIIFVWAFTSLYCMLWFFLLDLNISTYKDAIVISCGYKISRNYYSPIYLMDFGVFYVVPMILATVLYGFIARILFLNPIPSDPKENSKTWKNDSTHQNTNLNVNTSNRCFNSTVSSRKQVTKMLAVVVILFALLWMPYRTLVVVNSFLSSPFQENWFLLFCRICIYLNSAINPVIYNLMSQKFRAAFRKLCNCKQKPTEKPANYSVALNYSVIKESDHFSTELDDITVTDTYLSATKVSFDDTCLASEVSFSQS

COC(=O)CCCCCCCC(=O)OC
inactive: Potency [1] | Potency [2] | outcome [3] | outcome [4] | outcome [5] | outcome [6] | outcome [7] | Potency [8] | Potency [9]

COc1ccc(C2CNC(=O)C2)cc1OC1CCCC1 (stereo not given)
inactive: Potency [1] | Potency [2] | outcome [3] | outcome [4] | outcome [5] | outcome [6] | outcome [7] | Potency [8] | Potency [9]

CC(C)C(=O)OCc1cccc(OC(=O)[C@@H]2N3C(=O)[C@@H](NC(=O)Cc4ccccc4)[C@H]3SC2(C)C)c1
inactive: Potency [1] | Potency [2] | Potency [10] | outcome [4] | outcome [5] | outcome [6] | outcome [7] | Potency [8] | Potency [9]

COc1ccc(-c2cc(=O)c3c(O)cc(O[C@@H]4O[C@H](CO[C@@H]5O[C@@H](C)[C@H](O)[C@@H](O)[C@H]5O)[C@@H](O)[C@H](O)[C@H]4O)cc3o2)cc1O
inactive: Potency [1] | Potency [2] | Potency [10] | outcome [3] | outcome [5] | outcome [6] | outcome [7] | Potency [8] | Potency [9]

O=C(O)Cc1ccc(Cl)cc1Cl
inactive: Potency [1] | Potency [2] | Potency [10] | outcome [4] | outcome [5] | outcome [6] | Potency [8] | Potency [9]

COC(=O)C1CC(=O)C(C(=O)OC)CC1=O (stereo not given)
inactive: activity change, negative = inhibition [1] 5.34% [at 8.39 µM] | activity change, negative = cytotoxicity [2] 15.1% [at 8.39 µM] | viability change, negative = cytotoxic [3] -4.8% [at 6.97 µM] | activity change, negative = cytotoxicity [4] -0.722% [at 6.97 µM] | activation [5] 5.28% [at 6.97 µM] | activity, negative = inhibition [6] 1.02% [at 4.65 µM] | activation [7] 0.0574% [at 5.23 µM] | activity change, negative = cytotoxicity [8] 1.52% [at 8.39 µM] | caspase activation [9] 0.89% [at 8.39 µM]

CC1=CCC(C(C)C)=CC1
inactive: Potency [1] | Potency [2] | Potency [10] | outcome [4] | outcome [5] | Potency [8] | Potency [9]

N[C@@H](CCC(=O)N[C@@H](CS)C(=O)NCC(=O)O)C(=O)O
inactive: activity change, negative = inhibition [1] 1.1% [at 18.9 µM] | activity change, negative = cytotoxicity [2] 2.33% [at 18.9 µM] | activity change, negative = cytotoxicity [10] 3.29% [at 19 µM] | viability change, negative = cytotoxic [3] 18.5% [at 15.8 µM] | activity change, negative = cytotoxicity [4] 1.41% [at 15.8 µM] | activity change, negative = cytotoxicity [8] 1.19% [at 19 µM] | caspase activation [9] -1.46% [at 19 µM]

Cc1ccc(S(=O)(=O)O)c(C)c1
inactive: Potency [1] | Potency [2] | outcome [4] | outcome [5] | outcome [6] | Potency [8] | Potency [9]

Cc1cc(C(C)(C)C)c(O)c(C)c1CC1=NCCN1
inactive: Potency [1] | Potency [2] | outcome [3] | outcome [4] | outcome [6] | Potency [8] | Potency [9]

Cc1ccccc1OCC(O)CO (stereo not given)
inactive: Potency [1] | Potency [2] | Potency [10] | outcome [3] | outcome [4] | Potency [8] | Potency [9]

CC(=O)Nc1ccc(S(=O)(=O)Cl)cc1
inactive: Potency [1] | Potency [10] | outcome [3] | outcome [4] | outcome [5] | outcome [6] | outcome [7] | Potency [8]

Cc1cccc(C)c1NC(=O)c1ccccc1C(=O)O
inactive: Potency [1] | Potency [2] | Potency [10] | outcome [4] | outcome [6] | outcome [7] | Potency [8] | Potency [9]

Cc1c(I)c(=O)n(-c2ccccc2)n1C
inactive: Potency [1] | Potency [10] | outcome [4] | outcome [5] | outcome [6] | outcome [7] | Potency [8] | Potency [9]

CCCCOC(=O)c1ccccc1
inactive: Potency [1] | Potency [10] | outcome [3] | outcome [4] | outcome [5] | outcome [6] | outcome [7] | Potency [8] | Potency [9]

CCN1CCc2nc(N)oc2CC1
inactive: Potency [1] | Potency [10] | outcome [3] | outcome [4] | outcome [5] | outcome [6] | outcome [7] | Potency [8] | Potency [9]

O=C(O)c1ccc(Cl)cc1Cl
inactive: Potency [1] | Potency [10] | outcome [4] | outcome [5] | outcome [6] | outcome [7] | Potency [8] | Potency [9]

FC(F)(F)c1ccccc1-n1ccnc1
inactive: Potency [1] | Potency [10] | outcome [3] | outcome [4] | outcome [6] | Potency [8] | Potency [9]

CC(=O)CCCCn1c(=O)c2c(ncn2C)n(C)c1=O
inactive: Potency [1] | Potency [10] | outcome [3] | outcome [4] | outcome [5] | outcome [6] | Potency [8] | Potency [9]

Nc1ccc(S(=O)(=O)Nc2ccc(Cl)nn2)cc1
inactive: Potency [1] | Potency [10] | outcome [3] | outcome [4] | outcome [6] | outcome [7] | Potency [8] | Potency [9]

CC(C)OC(=O)CCCCC(=O)OC(C)C
inactive: Potency [1] | Potency [10] | outcome [3] | outcome [4] | outcome [5] | outcome [6] | outcome [7] | Potency [8] | Potency [9]

Source: PubChem BioAssay (Tox21)
